Experimental data reported in PubChem BioAssay.
The source made the active and inactive calls.

Legend:
Albumin (Bos taurus) = Albumin (Bos taurus) (UniProt P02769); test: bovine serum albumin binders on microarray, profiling panel, artefact control for SMM control protein annotation, biochemical, small-molecule microarray, Alexa647 label, 635/667 nm fluorescence (AID 1118); conditions: BSA-A647 binding, fluorescence 635 nm, higher = more signal;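 also: score merges 667 nm emission intensity and signal-to-noise per printed compound spot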
Albumin (Bos taurus), sequence (P02769 whole entry, looked up): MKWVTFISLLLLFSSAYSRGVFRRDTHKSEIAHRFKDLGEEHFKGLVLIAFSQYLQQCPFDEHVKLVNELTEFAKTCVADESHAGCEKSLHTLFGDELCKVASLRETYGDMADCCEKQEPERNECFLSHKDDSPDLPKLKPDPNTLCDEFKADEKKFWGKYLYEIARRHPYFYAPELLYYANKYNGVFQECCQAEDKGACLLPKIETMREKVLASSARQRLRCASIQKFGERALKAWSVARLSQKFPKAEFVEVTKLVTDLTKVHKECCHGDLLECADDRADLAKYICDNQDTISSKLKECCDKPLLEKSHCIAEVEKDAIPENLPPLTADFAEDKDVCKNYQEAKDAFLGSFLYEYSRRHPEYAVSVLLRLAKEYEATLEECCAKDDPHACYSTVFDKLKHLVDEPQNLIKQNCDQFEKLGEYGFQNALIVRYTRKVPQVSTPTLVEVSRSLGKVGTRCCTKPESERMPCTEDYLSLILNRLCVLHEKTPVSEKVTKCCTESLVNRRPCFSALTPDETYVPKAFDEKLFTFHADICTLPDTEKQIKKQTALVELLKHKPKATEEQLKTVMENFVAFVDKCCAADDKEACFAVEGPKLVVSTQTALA

[1] = small-molecule microarray binders of probe aXIP, primary screen, biochemical, NeuroSMM set, 635/667 nm fluorescence (AID 1119); conditions: higher = more signal, called active from +8 up or from −8 down;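 also: probe is the protein aXip251-270 applied at 1 µg/mL to compound-printed slides; binding of probe to printed compounds measured as 667 nm fluorescence plus signal to noise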
[2] = small-molecule binders of probe aNOTCH3, primary screen, biochemical, small-molecule microarray, 635/667 nm fluorescence (AID 1120); conditions: higher = more signal;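 also: probe is a biotin-tagged antibody raised against NOTCH3 rather than NOTCH3 protein; score merges spot fluorescence near 667 nm with spot signal to noise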
[3] = small-molecule binders of probe aNOTCH2, primary screen, biochemical, small-molecule microarray, 635/667 nm fluorescence (AID 1121); conditions: higher = more signal;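 also: score merges feature fluorescence read at 667 nm with its signal to noise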
[4] = molecular target: Carbonic anhydrase 2 (Homo sapiens) (UniProt P00918); test: CAII small-molecule binders, profiling panel, biochemical, small-molecule microarray, Alexa647-labelled CAII (AID 1122); conditions: CAII-A647 binding fluorescence, higher = more signal
[5] = COS7 lysate on small-molecule microarray, probe aHis, 635 nm (AID 1123); conditions: COS7 cell lysate, fluorescence, higher = more signal;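 also: z-score combines 667nm fluorescence intensity with signal-to-noise per printed compound spot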
[6] = compound binding in COS7 lysate, probe aLAP1, primary screen, cell lysate, small-molecule microarray (AID 1124); conditions: probe aLAP1, fluorescence, higher = more signal;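 also: lysate comes from COS7 cells expressing LAP1 and is applied at 0.3 µg/mL; score merges spot fluorescence near 667 nm with signal-to-noise over triplicate slides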
Sam68 (KHDRBS1) = test: Sam68 small-molecule binders, primary screen, biochemical, small-molecule microarray, 635 nm fluorescence (AID 1125); conditions: small-molecule microarray binding, higher = more signal;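 also: score merges 667 nm channel intensity with signal to noise over triplicate slides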
[7] = test system: Chordin-like protein 2 (CHRDL2); test: CHRDL2 small-molecule binders, primary screen, biochemical, small-molecule microarray, 635 nm fluorescence (AID 1126); conditions: small-molecule microarray binding, fluorescence 635 nm; higher = more signal;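 also: printed compound slides probed with Chrdl2 protein at 4 µg/mL for 1 h at 4 C; score merges 667 nm emission intensity with signal to noise over three replicate slides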
[8] = molecular target: Concanavalin-A (Canavalia ensiformis) (UniProt P02866); test: ConA small-molecule binders, primary screen, artefact control for SMM control protein annotation, biochemical, small-molecule microarray, Alexa647 label, 635 nm (AID 1127); conditions: ConA-A647 binding fluorescence, higher = more signal;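 also: z combines 667 nm emission intensity with signal-to-noise across three replicate slides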
Concanavalin-A (Canavalia ensiformis), sequence (P02866 whole entry, looked up): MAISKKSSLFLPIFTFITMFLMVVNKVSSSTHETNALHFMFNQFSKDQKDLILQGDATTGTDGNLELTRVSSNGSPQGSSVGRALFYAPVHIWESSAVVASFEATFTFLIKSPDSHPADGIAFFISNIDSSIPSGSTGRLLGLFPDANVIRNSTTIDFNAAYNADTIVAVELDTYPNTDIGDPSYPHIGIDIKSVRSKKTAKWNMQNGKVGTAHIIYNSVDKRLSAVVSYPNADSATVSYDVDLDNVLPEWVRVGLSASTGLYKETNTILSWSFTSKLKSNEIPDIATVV

[9] = anti-His antibody binders, primary screen, artefact control for SMM control protein annotation, biochemical, small-molecule microarray, 635 nm fluorescence (AID 1128); conditions: anti-His Alexa647 antibody binding, higher = more signal;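 also: score merges feature fluorescence with signal-to-noise for each printed compound spot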
[10] = test system: Human papillomavirus type 1a E7 protein (residues 1-88); test: HPV1a E7 small-molecule binders, primary screen, biochemical, small-molecule microarray, residues 1-88, 635 nm (AID 1129); conditions: small-molecule microarray binding, fluorescence 635 nm; higher = more signal
[11] = molecular target: Focal adhesion kinase 1 (Homo sapiens) (UniProt Q05397); test: small-molecule microarray binders of FAK, primary screen, biochemical, 635/667 nm fluorescence, BSA, DTT (AID 1130); conditions: PTK2 binding, 635 nm fluorescence, higher = more signal;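 also: composite of spot emission at 667 nm and signal to noise over triplicate slides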
Focal adhesion kinase 1 (Homo sapiens), sequence (Q05397 whole entry, looked up): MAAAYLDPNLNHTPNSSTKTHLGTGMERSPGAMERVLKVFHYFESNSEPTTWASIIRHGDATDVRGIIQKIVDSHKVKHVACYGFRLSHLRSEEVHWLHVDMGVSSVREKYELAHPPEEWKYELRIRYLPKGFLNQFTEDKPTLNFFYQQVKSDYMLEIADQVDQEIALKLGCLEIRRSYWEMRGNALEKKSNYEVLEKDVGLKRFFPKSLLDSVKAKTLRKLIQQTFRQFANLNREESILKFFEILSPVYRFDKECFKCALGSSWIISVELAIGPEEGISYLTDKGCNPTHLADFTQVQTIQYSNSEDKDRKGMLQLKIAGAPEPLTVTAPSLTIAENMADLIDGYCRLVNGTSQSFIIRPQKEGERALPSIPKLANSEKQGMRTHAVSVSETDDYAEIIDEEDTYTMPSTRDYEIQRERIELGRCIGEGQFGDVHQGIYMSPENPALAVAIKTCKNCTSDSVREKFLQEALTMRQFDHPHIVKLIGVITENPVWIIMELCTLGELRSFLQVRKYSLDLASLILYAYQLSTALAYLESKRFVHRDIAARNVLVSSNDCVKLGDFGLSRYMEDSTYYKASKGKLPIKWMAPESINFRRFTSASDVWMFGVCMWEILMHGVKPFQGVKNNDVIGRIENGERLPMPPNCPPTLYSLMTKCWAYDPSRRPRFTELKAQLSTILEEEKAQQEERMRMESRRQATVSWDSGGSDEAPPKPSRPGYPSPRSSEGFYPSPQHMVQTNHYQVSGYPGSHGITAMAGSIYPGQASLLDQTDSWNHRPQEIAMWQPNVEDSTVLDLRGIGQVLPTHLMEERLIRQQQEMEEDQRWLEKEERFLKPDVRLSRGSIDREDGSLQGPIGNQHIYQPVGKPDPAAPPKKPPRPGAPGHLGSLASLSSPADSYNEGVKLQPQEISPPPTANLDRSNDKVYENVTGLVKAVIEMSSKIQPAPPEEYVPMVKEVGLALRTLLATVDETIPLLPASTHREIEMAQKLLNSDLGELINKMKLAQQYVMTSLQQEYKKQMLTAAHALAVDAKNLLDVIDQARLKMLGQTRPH

[12] = test system: Fibrinogen (Alexa647-labelled); test: fibrinogen binders on compound microarrays, profiling panel, artefact control for SMM control-protein annotation, biochemical, small-molecule microarray, 635/667 nm fluorescence (AID 1131); conditions: fibrinogen-A647 binding fluorescence, higher = more signal;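 also: z-score merges 667 nm fluorescence with per-spot signal-to-noise over triplicate slides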
[13] = molecular target: Follistatin (Homo sapiens) (UniProt P19883); test: follistatin binders on small-molecule microarrays, primary screen, biochemical, small-molecule microarray, 635/667 nm fluorescence (AID 1132); conditions: FST binding, 635 nm fluorescence, higher = more signal
Follistatin (Homo sapiens), sequence (P19883 whole entry, looked up): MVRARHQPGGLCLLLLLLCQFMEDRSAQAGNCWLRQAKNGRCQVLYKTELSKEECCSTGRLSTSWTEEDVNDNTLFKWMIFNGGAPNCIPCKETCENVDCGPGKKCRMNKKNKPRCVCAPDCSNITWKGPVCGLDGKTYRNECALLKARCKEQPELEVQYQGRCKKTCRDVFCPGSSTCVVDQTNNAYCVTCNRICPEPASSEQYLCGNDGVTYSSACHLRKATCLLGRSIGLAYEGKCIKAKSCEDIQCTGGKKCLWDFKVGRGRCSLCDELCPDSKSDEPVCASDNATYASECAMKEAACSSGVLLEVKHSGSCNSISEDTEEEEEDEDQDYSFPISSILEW

[14] = molecular target: Fibroblast growth factor 2 (Homo sapiens) (UniProt P09038); test: FGF2 binders on small-molecule microarrays, primary screen, biochemical, small-molecule microarray, 635/667 nm fluorescence (AID 1133); conditions: small-molecule microarray binding, FGF2, fluorescence 635/667; higher = more signal
Fibroblast growth factor 2 (Homo sapiens), sequence (P09038 whole entry, looked up): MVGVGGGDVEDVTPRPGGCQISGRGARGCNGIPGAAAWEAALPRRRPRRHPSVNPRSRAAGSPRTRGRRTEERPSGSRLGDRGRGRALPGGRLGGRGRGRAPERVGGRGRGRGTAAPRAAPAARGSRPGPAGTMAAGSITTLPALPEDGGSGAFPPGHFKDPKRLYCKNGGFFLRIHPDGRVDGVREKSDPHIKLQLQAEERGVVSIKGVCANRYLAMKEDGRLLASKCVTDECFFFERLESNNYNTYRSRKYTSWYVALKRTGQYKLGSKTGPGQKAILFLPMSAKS

[15] = mitochondrial membrane potential change in A549 cells, profiling panel, cell-based, JC-1 fluorescence, basal, 24 h, 100 nL (AID 1138); conditions: higher = more signal;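 also: A549 lung adenocarcinoma cells under basal conditions with no added stimulus; test concentration not given here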
Lefty1 = Lefty1 binders on small-molecule microarrays, primary screen, biochemical, small-molecule microarray, 635/667 nm fluorescence (AID 1139); conditions: small-molecule microarray binding, fluorescence 635/667; higher = more signal
[16] = test system: wheat germ agglutinin (Triticum aestivum), Alexa647-labelled; test: wheat germ agglutinin binders on compound microarrays, profiling panel, artefact control for SMM control-protein annotation, biochemical, small-molecule microarray, 635/667 nm fluorescence (AID 1140); conditions: WGA-A647 binding, 635 nm fluorescence, higher = more signal;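 also: score merges 667 nm feature emission with signal to noise over triplicate slides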
[17] = molecular target: Luciferin 4-monooxygenase (Photinus pyralis) (UniProt P08659); test: firefly luciferase enzyme inhibitors, primary screen, biochemical, luminescence, purified enzyme, 2006 set (AID 1141); conditions: SteadyGlo luminescence, 30 min, higher = more signal, called active from +8 up or from −8 down;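 also: cell-free assay with purified firefly luciferase at 100 ng per well in PBS; test concentration not given here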
Luciferin 4-monooxygenase (Photinus pyralis), sequence (P08659 whole entry, looked up): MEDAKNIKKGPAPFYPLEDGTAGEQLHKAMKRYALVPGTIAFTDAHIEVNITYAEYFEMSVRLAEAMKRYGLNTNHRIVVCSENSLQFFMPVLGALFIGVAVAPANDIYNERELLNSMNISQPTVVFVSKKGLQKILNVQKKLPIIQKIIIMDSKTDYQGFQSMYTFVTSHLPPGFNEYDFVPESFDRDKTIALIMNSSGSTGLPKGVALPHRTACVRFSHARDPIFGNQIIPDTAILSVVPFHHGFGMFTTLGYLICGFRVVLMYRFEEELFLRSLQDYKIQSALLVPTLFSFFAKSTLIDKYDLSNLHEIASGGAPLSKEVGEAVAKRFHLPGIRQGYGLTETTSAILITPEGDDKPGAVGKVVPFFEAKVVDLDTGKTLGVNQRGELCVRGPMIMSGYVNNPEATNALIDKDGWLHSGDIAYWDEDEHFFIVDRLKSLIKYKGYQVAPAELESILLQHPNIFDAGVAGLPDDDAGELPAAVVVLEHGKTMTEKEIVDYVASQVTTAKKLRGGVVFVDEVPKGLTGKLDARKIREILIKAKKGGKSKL

Compound | composite z-score (Albumin (Bos taurus)) | composite Z-score [1] | composite z-score [2] | composite z-score [3] | composite z-score [4] | composite z-score [5] | composite z-score [6] | composite z-score (Sam68 (KHDRBS1)) | composite z-score [7] | composite z-score [8] | composite z-score [9] | composite z-score [10] | composite z-score [11] | composite z-score [12] | composite z-score [13] | composite z-score [14] | z-score [15] | composite z-score (Lefty1) | composite z-score [16] | z-score [17]
O=C1C[C@@](C(=O)NCCN2CCOCC2)(c2ccc([N+](=O)[O-])cc2)[C@@H](c2ccc(CO)cc2)N1CC12CC3CC(CC(C3)C1)C2 | 0.0577 | 0.0308 (inactive) | 0.0208 | -0.084 | 0.548 | 2.53 | 0.0978 | 1.29 | 0.901 | 0.926 | 2.5 | 1.25 | 0.296 | 0.904 | 1.34 | 1.13 | -0.712 | 0.646 | 1.09 | -0.988 (inactive)
COCCOC(=O)N1C(=O)[C@@]2(c3cc(C#CCC(C(=O)OC)C(=O)OC)ccc31)[C@H](c1ccccc1OCCO)N1[C@H](c3ccccc3)[C@H](c3ccccc3)OC(=O)[C@H]1[C@@H]2C(=O)N1CCN(c2ncccn2)CC1 | 0.846 | 0.347 (inactive) | 0.225 | -0.0249 | 0.499 | 1.66 | 0.596 | 1.31 | 1.04 | 1.12 | 0.762 | 1.12 | 0.966 | 0.696 | 1.38 | 1.46 | -0.895 | 1.17 | 0.63 | 0.505 (inactive)
CCOC(=O)C[C@H]1[C@H](OC(=O)c2cc3ccccc3oc2=O)[C@@H](NC(=O)c2ccccc2)c2cc(OCCCO)ccc2N1C(=O)c1ccc2ccccc2n1 | -0.117 | 0.315 (inactive) | 0.0496 | 0.655 | 0.515 | 0.922 | 0.0418 | 0.845 | 0.651 | 0.821 | 0.255 | 0.625 | -0.148 | 0.586 | 1.19 | 0.563 | -0.339 | 0.87 | 0.345 | 0.409 (inactive)
CCCC[C@@H]1C[C@H]1[C@@H](NC(=O)c1ccco1)c1ccccc1C(F)(F)F | 0.706 | -0.234 (inactive) | 1.91 | 0.752 | 0.561 | 1.09 | 0.451 | -0.215 | 0.23 | 0.418 | -0.422 | 0.0662 | 0.57 | 0.349 | 0.674 | -0.527 | -0.914 | -0.302 | 1.15 | 1.8 (inactive)
C=CCC(OC(C)=O)[C@@H]1[C@@H](N(Cc2cc3ccccc3o2)C(=O)c2cccc3ccccc23)c2cc(OCCCO)ccc2N1C(=O)c1ccc(-c2ccccc2)cc1 (stereo not given in full) | 0.236 | -0.418 (inactive) | 0.0779 | -0.113 | -0.0159 | 0.317 | -0.187 | 0.195 | 0.107 | -0.505 | -0.202 | 0.0155 | -0.166 | -0.827 | 0.791 | 0.401 | 0.461 | 0.218 | 0.297 | -0.219 (inactive)
O=C(NCCN1CCOCC1)[C@@H]1c2ccccc2C(=O)N(C2CCCCC2)[C@H]1c1ccc(CO)cc1 | 0.349 | -0.118 (inactive) | -0.154 | -0.147 | 0.625 | 1.29 | -0.0871 | 0.68 | -1.08 | 0.31 | 0.166 | 0.0657 | -0.0962 | 0.74 | 0.0603 | -0.59 | 2.27 | -0.0981 | -0.403 | -0.293 (inactive)
CO[C@H]1O[C@H](CO)[C@@H](OC(=O)Nc2cccc(F)c2)[C@H](OC(=O)Nc2ccccc2)[C@@H]1OC(=O)Nc1ccccc1 | 0.875 | 0.311 (inactive) | 0.138 | 0.003 | 0.555 | 2.54 | 1.02 | 1.3 | -0.219 | 0.724 | 1.16 | 1.22 | 0.919 | 0.973 | 0.518 | 0.843 | 0.0874 | -0.105 | 1.27 | 0.0107 (inactive)
CCOC(=O)C[C@H]1[C@H](OC(=O)c2ccc(C(=O)c3ccccc3)cc2)[C@@H](NC(=O)c2ccccc2)c2cc(OCCCO)ccc2N1C(=O)c1ccc2ccccc2n1 | 0.783 | -0.386 (inactive) | 0.0561 | -0.0187 | 0.418 | 1.53 | 0.612 | 1.33 | -0.284 | 1.05 | 1.03 | 1.06 | 0.281 | 0.788 | -0.0746 | -0.268 | 0.586 | 0.536 | 0.324 | -0.417 (inactive)
COc1cc2c(cc1OC)CN(C(=O)[C@H]1[C@@H]3C(=O)O[C@@H](c4ccccc4)[C@@H](c4ccccc4)N3[C@@H](c3ccc(O)cc3)[C@]13C(=O)Nc1ccc(C#CCCO)cc13)CC2 | 0.184 | 0.274 (inactive) | 0.176 | -0.0474 | 0.213 | 1.46 | 0.127 | 1.24 | 0.077 | 0.964 | 1.31 | 1.21 | 0.055 | 0.807 | 1.12 | 0.0827 | -0.824 | 0.0938 | 0.943 | 1.1 (inactive)
CC(C)NC(=O)[C@@]1(C)c2ccccc2C(=O)N(Cc2cc(C(F)(F)F)cc(C(F)(F)F)c2)[C@H]1c1ccc(CO)cc1 | -0.47 | -0.0197 (inactive) | -0.165 | -0.123 | 0.689 | 2.07 | -0.208 | 0.784 | -1.39 | 0.0957 | -0.229 | 0.272 | 0.0662 | -0.285 | -0.101 | -0.741 | 1.21 | -0.146 | -0.568 | -0.734 (inactive)
